# From PubChem BioAssay
# The list is not random: actives were taken first. Their share in the collection is about 5%.
# USP10 block = blocks human USP10 ubiquitin-rhodamine cleavage; Q14694; inhibition, % at 20 µM; purified USP10, Ub-rhodamine fluorescence, 60 min; 47,000 compounds, 1.1% hits
# UCHL1 inh = human UCHL1 deubiquitinase inhibition | purified UCHL1, Ub-rhodamine cleavage fluorescence | inhibition, % at 20 µM | 47,000 compounds, 0.2% hits | AID 1645859
# USP8 block = human USP8 deubiquitinase inhibition | purified USP8, Ub-rhodamine cleavage fluorescence, 30 min | inhibition, % at 20 µM | 47,000 compounds, 4.2% hits | AID 1645853
# USP7 block = human USP7 deubiquitinase inhibition; 47,000 compounds, 0.3% hits; inhibition, % at 20 µM; AID 1645854; Q93009; purified USP7, Ub-rhodamine cleavage fluorescence
# * = called active by the depositor. No stated cut-off is given here; in the data, active means inhibition above about 30%; inactive means the rest.
SMILES,USP10 block,UCHL1 inh,USP8 block,USP7 block
N#Cc1ccc(NC(=O)Nc2cccn(Cc3ccccc3Br)c2=O)cc1,51*,24,90*,-49
CC(C)(C)c1nn(-c2ccccc2)c2[nH]c(=O)c(CNCc3ccco3)cc12,-3,-9,39*,16
CC(C)n1cc(C(=O)O)c(S(=O)(=O)N2CCN(c3ccccc3)CC2)n1,-1,2,-257,-10
O=C(CS(=O)(=O)c1cn(CC(=O)N2CCOCC2)c2ccccc12)Nc1ccccc1,0,-1,9,5
O=C(Nc1c(C(=O)c2ccccc2)oc2ccccc12)c1cccc(Cl)c1,0,3,19,8
Cc1ccc(S(=O)(=O)N2CCCCC2)cc1NS(=O)(=O)c1ccc2c(c1)OCCCO2,3,7,5,9
CC(NC(=O)c1ccccc1)c1nc2ccccc2n1CC(=O)NC1CCCCC1 (stereo unspecified),4,2,65*,3
CC1=C(C(=O)Nc2ccccc2C)C(c2ccc(C)o2)n2ncnc2N1 (stereo unspecified),-6,1,6,-1
CCOC(=O)c1cc2c(ccn2-c2ccc(F)cc2)n1CC(=O)N(C)C1CCCCC1,7,6,12,-8
Cc1noc(C)c1S(=O)(=O)Nc1ccc(C(=O)Nc2ccc3c(c2)OCCO3)cc1,5,2,8,8
O=C(c1ccccc1)c1c[nH]c2cc3c(cc2c1=O)OCO3,-8,10,50*,12
O=C1c2ccccc2C(=O)c2c(O)c(O)cc(O)c21,-3,45*,-13,2
CC(=O)c1c(C)oc2c1cc(OC(=O)c1ccccc1)c1ccccc12,2,8,13,8
Cc1ccc(-c2cc(-c3ccc(F)cc3)[nH]c(=O)c2C#N)cc1,19,1,9,9
O=C1c2ccccc2C(Nc2ccccc2)N1c1ccccn1 (stereo unspecified),2,1,-8,0
Cc1nc(CC(=O)Nc2cc(F)cc(F)c2)sc1C(=O)NC1CC1,-3,5,61*,-5
Fc1ccc(-c2nnc(-c3cnc4onc(C5CCCC5)c4c3)o2)cc1,0,-5,7,6
N#Cc1ccccc1Cn1c(=O)n(CCC(=O)N2CC=C(c3ccccc3)CC2)c(=O)c2ccccc21,10,4,12,2
O=c1[nH]c(C2CCN(S(=O)(=O)c3ccc(S(=O)(=O)NC4CCCCC4)cc3)CC2)nc2c1nnn2Cc1c(F)cccc1Cl,45*,6,24,15
COCCn1cc(CN2CCC(O)(c3ccccc3F)CC2)c2ccccc21,0,0,32*,3
COc1cc(Cn2ccnc2C2CCN(C(=O)Cc3cccc(OC)c3OC)CC2)cc(OC)c1,-5,-1,-9,-2
Cc1nonc1CC(=O)N1C[C@H]2CC(Oc3ccccc3)C[C@H]2C1 (stereo partly specified),-1,2,12,-3
COc1ccc(CN(Cc2nc3ccccc3c(=O)[nH]2)C(=O)c2ccc(F)cc2)cc1,1,0,-7,0
O=c1c(-c2nc(-c3ccccc3Cl)no2)cccn1Cc1cc(=O)n2ccccc2n1,-6,-4,-2,-4
O=C(Cn1c(=O)[nH]c2ccccc2c1=O)NC1CCCC1,0,2,0,2
SMILES,USP10 block,UCHL1 inh,USP8 block,USP7 block
O=C(Nc1ccc2c(c1)N(C(=O)C1CCCC1)CC2)c1c(F)cccc1F,3,3,18,3
COc1cc(C2C3=C(CC(c4ccco4)CC3=O)Nc3ccccc3N2C(=O)c2ccccc2)cc(OC)c1OC (stereo unspecified),1,5,34*,6
Cc1ccc2c(c1)c(=O)c(C(=O)c1ccccc1)cn2CC(=O)Nc1ccc2c(c1)OCO2,31*,-1,71*,23
O=C(NCc1cccnc1)C1CCN(S(=O)(=O)c2ccc3c(c2)CCCC3)CC1,7,3,9,-2
CN1[C@@H](CCC(=O)N2CC[C@@H](O)C2)CNC(=O)[C@@H]2[C@H]1CCN2C1CCCCC1,-3,-2,-7,-6
Cc1ccc(S(=O)(=O)N2CCC3(CC2)OC(=O)Nc2ccccc23)cc1,19,2,35*,11
c1ccc(-n2nnc(-c3noc(-c4ccccn4)n3)c2-c2ccncc2)cc1,4,0,32*,1
O=c1c(-c2nc(C3CC3)no2)cccn1Cc1nc(-c2ccccc2F)no1,-7,-48,-20,-30
COc1ccc(-n2ccn3c(CCC(=O)Nc4cccc(C)c4)nnc3c2=O)cc1,26,4,36*,2
O=C(CSc1ncnc2c1oc1ccccc12)c1cc(Cl)sc1Cl,-6,-3,-4,9
COc1cc(OC)cc(C(=O)NCc2nn(C)c3ccccc23)c1,-3,-1,-3,-3
O=C1C/C(=C\c2cccc(Cl)c2)Cc2ccccc21,15,11,34*,10
Cc1cc(-c2noc(-c3ccoc3C)n2)c2ccccc2n1,-4,-20,37*,-9
Cc1c(C(=O)NCc2cccc(Br)c2)oc2c1-c1[nH]ncc1CC2,-3,0,84*,-24
COc1ccc(NC(=O)CC(=O)c2ccc([N+](=O)[O-])cc2)cc1S(=O)(=O)Nc1ccc(Cl)cc1,49*,4,58*,18
CSCC[C@H](NC(=O)c1ccc(NC(C)=O)cc1)c1nnc2ccccn12,-2,-1,0,0
CCn1cc(C(=O)NCc2cnc(C3CCCCO3)nc2)c(C)n1 (stereo unspecified),-1,-1,-6,1
COc1cc2c(cc1OC)[C@H](C)N(CC1C(=O)O[C@@]34[C@H]1CC[C@@H](C)[C@@H]3CC[C@@]1(C)O[C@@H]41)CC2 (stereo partly specified),-8,-4,50*,-5
Cc1cccc(NC(=O)Nc2ccccc2OCc2cc(=O)n3cccc(C)c3n2)c1,26,-2,36*,5
Cc1c(Cl)cccc1NC(=O)c1[nH]nc2c1COc1ccccc1-2,2,-8,35*,1
O=C(Nc1ccc(Cl)cc1)Nc1nnc(CC(=O)N2CCOCC2)s1,3,3,19,4
CN1CCc2c(sc3c2c(NCc2cccnc2)nc2nnnn23)C1,-3,-23,39*,-13
Cn1c(SCc2ccccc2)nnc1-c1csc(-c2ccccc2)n1,19,6,22,0
CC(Sc1ncnc2nc[nH]c12)C(=O)Nc1ccc(Br)cc1F (stereo unspecified),22,1,74*,11
CN1CCN(c2c(C#N)c3c(c4nncn24)CN(C)CC3)CC1,0,-1,-27,5
O=C(Cc1ccc(F)cc1)N1CCC2(CC1)NCCc1[nH]cnc12,-2,-1,39*,3
Cc1cncc(C(=O)N2CCc3cnn(C)c3C2COCC2CC2)c1 (stereo unspecified),-1,0,-90,7
O=C(Nc1ccccc1Cl)C1Cc2ccccc2CN1C(=O)c1ccccc1 (stereo unspecified),-10,-3,36*,-16
COc1ccc(-c2nn(-c3ccccc3)c3[nH]c(=O)c(CNCc4cccs4)cc23)cc1,9,7,82*,17
